Test results reported in PubChem BioAssay AID878 (University of Pittsburgh Molecular Library Screening Center, 2007).
Among all 200,000 compounds or so, about 65 (0.03%) were called active.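 Rule for the calls: active = activation of at least 50% relative to the plate's high and low controls in the primary single-dose screen; inactive = activation below 50%.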 What follows is part of a selection rich in actives, with near analogues and random picks from the rest.

test: compounds producing H2O2 with reducing agent – biochemical, NIH compound library profiling, artefact control for MLSCN library redox annotation, primary screen (AID 878); details: DTT-dependent redox cycling H2O2, phenol red/HRP absorbance; at 10 µM; stronger effect = higher value; 100% = 100 µM peroxide control, 0% = buffer;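 note: compound incubated with DTT at 0.8 mM final as the reducing agent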

activation, active:
CCOC(=O)c1c(C)[nH]c2c1-c1ccccc1C(=O)C2=O 89.8%

activation, inactive:
CCc1cccc(C)c1NC(=O)COC(=O)Cc1ccsc1 -0.34%
Cc1nn(CC(=O)NCc2ccccn2)c(C)c1[N+](=O)[O-] 0.55%
Cc1ccc(S(=O)(=O)C2C(=O)NC3(C)CC2c2ccccc2O3)cc1 (stereo not drawn) 0.78%
CCc1c(O)cc2n(c1=O)-c1ccccc1C2(C)C 0.55%
Oc1ccc(/C=N/Nc2ccc(C(F)(F)F)cn2)cc1O -2.05%
COCCNC(=O)c1ccc(N2CCC3(CC2)OCCO3)c([N+](=O)[O-])c1 0.43%
CC(=O)C1(C)N(O)C(C)(C)C(c2cccs2)=[N+]1[O-] (stereo not drawn) 0.23%
CCN(CC(=O)NCc1cccs1)S(=O)(=O)c1ccc(NC(C)=O)cc1 -2.2%
Cc1noc(C)c1COc1ccc2ccc(=O)oc2c1 -0.19%
CCn1ccnc1CN1CCCC(C(=O)c2ccc3c4c(cccc24)CC3)C1 (stereo not drawn) -1.32%
O=C(CSc1ncn[nH]1)NCc1ccc2c(c1)OCO2 -2.24%
C/[N+]([O-])=C\c1ccc([N+](=O)[O-])o1 0.48%
Cc1cc(C)cc(NC(=O)N2CCCCCCC2)c1 -0.28%
COCCn1c(C)cc(C(=O)COC(=O)/C=C/c2cccc(OC)c2)c1C 0.06%
Cc1cc(NC(=O)CN2C(=O)NC(CCc3ccccc3)C2=O)no1 (stereo not drawn) -0.88%
O=C(Oc1cccc(N2C(=O)C3C4c5ccccc5C(c5ccccc54)C3C2=O)c1)c1ccco1 (stereo not drawn) 0.92%
COCCCn1c(SCC(=O)Nc2ccccc2)nnc1-c1ccncc1 0.72%
Cc1ccc(C)c(OCC(=O)N2CCN(C(=O)c3ccco3)CC2)c1 -0.33%
COc1ccc(CC(=O)N2N=C(C)CC2(O)C(F)(F)F)cc1 (stereo not drawn) -0.18%
CCOC(=O)Nc1ccc(S(=O)(=O)N(C)C(C)C)cc1 0.17%
Cc1c(NC(=S)NCc2ccc(F)cc2)cccc1[N+](=O)[O-] 0.02%
Cc1ccc(C(=O)NC(C)c2ccccc2)cc1Br (stereo not drawn) -0.27%
COc1ccc(N2CCN(C(=O)COc3ccc4c(C)cc(=O)oc4c3)CC2)cc1 -0.38%
CCCOc1ccc(NC(=O)CC2C(=O)N(C)C(=S)N2Cc2ccc3c(c2)OCO3)cc1 (stereo not drawn) -0.41%
CCOC(=O)C1CCN(S(=O)(=O)c2cc(F)ccc2OC)CC1 -0.4%
CCN(CC)c1ccc([N+](=O)[O-])cc1C(=O)O 0.13%
Cc1ccc(C(C)(C)C)c(OCCCCN2CCCC2)c1 0.04%
O=S(=O)(c1ccc(F)cc1)N1CCN(C(=S)NCc2ccco2)CC1 -0.47%
CC(C)NC(=O)c1ccccc1S(=O)c1ccccc1C#N (stereo not drawn) 0.13%
CNc1ccc(SC#N)cc1 -1.28%
CCN(CC)CCCNC(=O)Cn1cnc2sc(C)c(S(=O)(=O)N3CCN(c4ncccn4)CC3)c2c1=O -0.75%
CCC(NC(=O)c1ccccc1NC(=O)c1ccccc1)C(=O)NNC(=O)CSc1nc2ccccc2o1 (stereo not drawn) -0.15%
O=C(CN(C(=O)c1csnn1)c1cccc(F)c1)NCc1ccc(F)cc1 0.3%
C=C(C)CNC(=S)N/N=C/c1ccccc1OCC(=O)O -0.31%
COc1ccc(NC(=O)c2ccccc2[N+](=O)[O-])cc1OC 0.48%
O=C(Nc1ccc(Br)cn1)c1ccc([N+](=O)[O-])o1 -1.5%
Cc1cc(C)c(C#N)c(N2CCC(C(N)=O)CC2)n1 -1.8%
O=C(NN1C(=O)C2C3C=CC(C3)C2C1=O)c1ccco1 (stereo not drawn) -0.88%
COc1ccccc1CC(NC(C)=O)C(=O)NC1CCN(C(=O)Nc2ccccc2Cl)CC1 (stereo not drawn) -0.13%
CCn1c(SCC(=O)N(C)C2CCS(=O)(=O)C2)nnc1-c1cccs1 (stereo not drawn) -1.15%
COC(=O)c1nc(NC(=O)c2ccc(C(C)(C)C)cc2)n[nH]1 -0.33%
O=C(C1CCN(S(=O)(=O)c2ccc(Br)s2)CC1)N1CCN(C2CCCCC2)CC1 0.46%
CSCCNCc1cn(-c2ccc(F)cc2F)nc1-c1ccccc1C 0.48%
COC(=O)Cc1ccc(OCC(=O)Nc2ccc(OC(F)(F)F)cc2)cc1 0.09%
O=C1/C(=C\c2ccccc2Cl)SC(=S)N1CCC(=O)N1CCCc2ccccc21 -0.64%
CC(C)Oc1ccc(/C=C(\NC(=O)/C=C/c2ccco2)C(=O)NCCc2nc3ccccc3[nH]2)cc1 0.27%
O=C(NN1C(=O)C2C3C=CC(O3)C2C1=O)c1ccccc1 (stereo not drawn) -0.16%
COc1cc2c3c(c1)/C(=C1/SC(=S)NC1=O)C(=O)N3C(C)(C)C=C2C -0.69%
CN(C)c1ccc(/C=N/NC(=O)c2ccc(Cn3cc(Br)cn3)o2)cc1 -0.04%
COCC(C)NC(=O)CSc1nc2nn(-c3ccccc3)c(=O)c-2c2n1CCCCC2 (stereo not drawn) -1.27%
CN(C)C(=O)c1ccc2c(c1)C1C3CCC(C3)C1C(c1ccccc1)N2 (stereo not drawn) -0.17%
N=c1n(CCc2ccccc2)c2ccccc2n1Cc1ccccc1F -0.46%
COc1ccc(C2NC(=S)NC3=C2CCc2ccccc23)cc1OC (stereo not drawn) 0.96%
CCCn1c(N)c(C(=O)CSc2nc3ccccc3c(=O)n2-c2ccc(OC)cc2)c(=O)[nH]c1=O 0.00314%
CC(C)c1nccn1S(=O)(=O)c1cc([N+](=O)[O-])ccc1Cl 1.71%
O=c1cc(-c2ccccc2)[nH]c2cc(F)ccc12 -0.1%
COc1ccccc1N1CCN(CC(=O)NCCc2ccc(S(N)(=O)=O)cc2)CC1 0.00253%
